High-throughput results deposited in PubChem BioAssay by National Center for Advancing Translational Sciences (NCATS).
TDP43 rescue – rescues yeast growth from TDP-43 toxicity; TDP-43 expressing yeast growth rescue, BacTiter-Glo, 24 h; Potency, µM (doses to about 46.1 µM), for the others: at the top dose growth rescue (activation), usual class: activators; 410,000 tested, 1.8% active; AID 652104; note: % of control where 0% means no effect; nearly all actives have a fitted effect of over 50% in size
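Yeast expressing TDP-43 (pregrown in raffinose, seeded at OD600=0.02 in galactose medium) exposed to compounds 24 hr at 30 deg C. Growth read by BacTiter-Glo luminescence; rescue of toxicity appears as increased signal.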
Abeta yeast res – restores growth of yeast expressing A-beta42 peptide; yeast expressing A-beta42, growth rescue, OD600, 48 h; response scale: 0% DMSO, 100% iron-clioquinol control; Potency, µM (doses to about 46.1 µM), hits mostly activators; 410,000 tested, 0.063% active; note: nearly all actives have a fitted effect of over 55% in size
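Yeast growth medium received pinned compounds, then yeast cells expressing toxic A-beta were added; plates incubated at 30 C for 48 hr. Growth read as absorbance at 600 nm, normalized to DMSO and equimolar FeCl3 plus clioquinol controls.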
ClpP mod – qHTS Assay for Activators of ClpP | purified B. subtilis ClpP, FRET peptide cleavage, 20 min | 340,000 tested, 1.9% active | Potency, µM (top dose mostly 57.5 µM), for the others: at the highest dose activity change, negative = active | AID 651965, 2013 | ATP-dependent Clp protease proteolytic subunit (Bacillus subtilis (strain 168)), P80244; active = well fitted falling curve with a large enough effect; inconclusive = small, poorly fitted or top-dose-only effect; inactive = no such curve, though single readings can be large or run the other way; note: the source files actives as falling curves though it sought activators and does not explain the sign; nearly all actives have a fitted effect of over 65% in size
Target sequence (P80244 whole entry, looked up): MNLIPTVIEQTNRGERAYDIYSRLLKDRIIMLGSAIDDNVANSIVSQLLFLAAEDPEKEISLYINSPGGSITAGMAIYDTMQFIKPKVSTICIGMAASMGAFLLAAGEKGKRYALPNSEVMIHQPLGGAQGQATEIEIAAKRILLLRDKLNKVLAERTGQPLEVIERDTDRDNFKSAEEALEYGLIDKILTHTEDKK
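ClpP 10 microg/mL final, pH 8 Tris/KCl buffer with BSA, glycerol, Tween-20; compound pinned in; FRET-FV substrate; RT 20 min; Ex320/Em430; ΔFRET vs ADEP 5.8 microM, DMSO, no enzyme.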
aSyn rescue – rescues yeast growth from alpha-synuclein toxicity; Yeast expressing alpha-synuclein, growth rescue, BacTiter-Glo, 24 h; Potency, µM (doses to about 46.1 µM), for the others: at the top dose growth rescue (activation), actives largely listed as activators; 370,000 tested, 0.14% active; note: % of control where 0% means no effect; nearly all actives have a fitted effect of over 65% in size
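Rescue of yeast growth: cells expressing toxic alpha-synuclein, induced in galactose at OD600 0.02, incubated with compound 24 h at 30 C. ATP luminescence quantified growth; inhibitors of toxicity appear as activators.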
FUS suppressor – FUS proteinopathy suppression in yeast; S. cerevisiae FUS-expressing, growth rescue, OD600, 24 h; Potency, µM (doses to about 76.6 µM), most hits filed as activators; 390,000 tested, 0.24% active;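 note: plate controls were DMSO vehicle for no effect and reference control for full effect; nearly all actives have a fitted effect of over 55% in size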
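Steps: raffinose overnight preculture; dilution to OD 0.005 in 2% galactose minimal medium; compound addition (concentration series); 24hr at 30C, 99% humidity; absorbance read at 600 nm.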
Mm-Cpn inhibitor – inhibitors of Methanococcus maripaludis chaperonin TRiC (MmCpn); purified Mm-Cpn ATPase, ADP Transcreener TR-FRET; Potency, µM (highest dose often 76.9 µM), for the others: at the top dose activity, negative = inhibition, actives largely listed as inhibitors; 330,000 tested, 0.031% active; note: % is set by controls: 0 for no effect and ±100 for the full control effect; nearly all actives have a fitted effect of over 80% in size
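Quantitative HTS used 25 nM Mm-CPN and 10 uM ATP in magnesium/KCl Tris buffer, pH 7.4, with 1 mM DTT. Hydrolysis ran 30 min at 37°C; ADP was read by HTRF.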
An asterisk follows results filed as active; i = inactive; ? = inconclusive; · = no result shown. Only some compounds are listed: those with a hit (about 3.6% of all), similar ones and a draw of the others. Unless noted, calls come from the whole dose curve; as a rule, active = well fitted curve in the direction sought with a large enough effect; inconclusive = small, poorly fitted or top-dose-only effect, or another doubt; inactive = no such curve, though single readings can be large; an effect the other way counts as inactive or inconclusive. Potency is the fitted concentration of half-maximal effect.

SMILES	TDP43 rescue	Abeta yeast res	ClpP mod	aSyn rescue	FUS suppressor	Mm-Cpn inhibitor
C[C@H](CCC(=O)O)[C@H]1CC[C@H]2[C@@H]3[C@H](O)C[C@@H]4C[C@H](O)CC[C@]4(C)[C@H]3CC[C@]12C	22.4µM*	i	-1.5%	6.0%	?	0.1%
Nc1c(Br)cc([N+](=O)[O-])cc1[N+](=O)[O-]	12.6µM*	i	0.5%	1.3%	i	?
Cc1ccc(CN(C)C(=O)c2cccc(S(=O)(=O)N3CCN(c4ccccc4)CC3)c2)cc1	?	i	2.8%	15.4%	·	·
CCCCC[C@@H]1CCCCC[C@@H](O)C[C@H](O)[C@H](O)/C=C/C(=O)O1	?	i	3.4%	0.1%	i	·
O=c1c2ccccc2nc(-c2ccco2)n1-c1ccc(Br)cc1	-15.7%	i	1.2%	-0.1%	i	0.7%
C[C@@H]1CN([C@H](C)CO)C(=O)c2cc(Br)cnc2O[C@H]1CN(C)C(=O)Cc1ccncc1	10.1%	i	-1.8%	?	i	·
COc1ccc(NC(=O)c2ccco2)cc1NC(=O)COc1cccc(C)c1C	?	i	-0.6%	·	i	·
Cc1ccccc1C(=O)Nc1ccc2nc(SCC(=O)N(C)c3ccccc3)sc2c1	35.5µM*	i	-18.1%	·	?	·
COc1ccc(-n2c(/C=C\c3ccccc3F)nc3ccccc3c2=O)c(OC)c1	35.5µM*	?	-2.4%	·	?	·
Cc1ccc2cc3cc(C(=O)N4CCC5(CC4)OCCO5)oc3nc2c1	1.3%	i	14.1µM*	19.7%	i	0.7%
COc1ccc(C(=O)C(C)(C)NO)cc1	11.2µM*	?	2.1%	?	i	1.5%
NC(N)=NOCCC(N)C(=O)O (stereo not given)	·	·	·	3.5%	·	·
O=C1NC(=S)NC(=O)C1=Cc1ccc(OCc2ccccc2)cc1	17.8µM*	?	-6.7%	-67.2%	i	·
Cc1cccc(-n2c(/C=C/c3ccccc3O)nc3ccccc3c2=O)c1	18.4%	i	-13.5%	·	i	·
CC1=NN(c2ccccc2)C(=O)/C1=C/c1c(O)[nH]c(=S)[nH]c1=O	-0.9%	i	25.1µM*	-0.4%	·	-3.0%
Cc1cccc(NC(=O)c2cc3c(=O)n4ccccc4nc3n2C)c1C	?	i	?	·	i	·
CC(=O)O/C(=C1\CC2C3CC=C4CC(OC(C)=O)CCC4(C)C3CCC2(C)C1=O)C(F)(F)F (stereo not given)	?	i	-1.7%	12.6µM*	·	·
CCOc1ccc(CN2C(=O)c3ccccc3Sc3ccc(C(=O)N4CCC5(CC4)OCCO5)cc32)cc1	12.6µM*	i	-0.4%	·	?	·
O=c1c(C=NCc2cccs2)c(O)n(C2CCCCC2)c(=O)n1C1CCCCC1	-0.3%	i	-2.6%	3.1%	i	-0.3%
CCCCCCCCN1C(=O)[C@H](CC(=O)NCCc2ccccc2OC)C[C@@]2(C(=O)OC)CCCCC=C12	?	i	-6.2%	?	?	·
C[C@H]1[C@H](OC(=O)CCC(=O)NCc2ccc(C(=O)O)cc2)O[C@@H]2O[C@@]3(C)CC[C@H]4[C@H](C)CC[C@@H]1C24OO3	22.4µM*	i	·	-9.3%	i	-1.3%
CC(C)=CCCC(C)CN(C)CCc1ccccn1 (stereo not given)	-12.9%	i	-2.3%	7.0%	i	?
COc1ccc(-c2nc(CSCC(=O)N3CCC4(CC3)OCCO4)c(C)o2)cc1OC	15.2%	i	?	-0.9%	i	-4.3%
Cc1c(N=Cc2c(O)n(Cc3ccco3)c(=O)[nH]c2=O)c(=O)n(-c2ccccc2)n1C	-6.6%	i	11.2µM*	0.2%	i	-3.3%
